# L3MBTL1 inh – blocks human L3MBTL1 | Q9Y468 | AlphaScreen L3MBTL1–H3K9me1 peptide binding | Potency, µM (titrated, usually from 57.1 µM), for inactives: top-dose activity, negative = inhibition, most hits filed as inhibitors | 230,000 compounds, 0.66% hits | AID 485360; also: nearly all actives have a fitted effect of over 60% in size
#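 AlphaScreen proximity signal between nickel-chelate acceptor and streptavidin donor beads (final 10 ug/mL) reports binding of 50 nM L3MBTL1 to 75 nM biotin-H3 K9me1 peptide; complex incubated with compounds 30 min at room temperature; cefsulodin titration as control.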
# APE1 inh – inhibitors of human APE1 endonuclease | recombinant APE1, TAMRA/BHQ-2 abasic DNA cleavage fluorescence | Potency, µM (titrated, usually from 65.8 µM), inactives show top-dose activity change, negative = inhibition, usual class: inhibitors | 350,000 compounds, 0.35% hits | AID 2517;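 also: plate controls were vehicle for no effect and reference inhibitor for full effect; nearly all actives have a fitted effect of over 55% in size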
#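 APE1 at 0.75 nM final was preincubated with compound 15 min at room temperature, then 50 nM double-stranded THF abasic-site substrate (5'-TAMRA/3'-BHQ-2) was added. Fluorescence (ex 525/em 598 nm) was read kinetically; third-minus-first read gave activity.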
# JMJD2E inh – blocks human JMJD2E demethylase activity. JMJD2E catalytic domain, FDH-coupled NADH fluorescence (FDH is formaldehyde dehydrogenase). Potency, µM (doses to about 57.1 µM), without a hit: at the top dose activity change, negative = inhibition, actives largely listed as inhibitors. 230,000 compounds, 1.6% hits. AID 2147; active = well fitted inhibition curve with a large enough effect, not every such curve was filed as active; inconclusive = small, poorly fitted or top-dose-only effect, or another doubt; inactive = no such curve, though single readings can be large or run the other way;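 also: 0% = wells with enzyme and -100% = buffer wells without enzyme; nearly all actives have a fitted effect of over 50% in size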
# BLM inh – inhibitors of human Bloom syndrome helicase BLM | P54132 | recombinant BLM DNA unwinding, fluorescence dequenching | Potency, µM (top dose mostly 56.1 µM), inactives show top-dose activity change, negative = inhibition, hits mostly inhibitors | 350,000 compounds, 0.2% hits | AID 2528;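 also: plate controls were vehicle for no effect and no enzyme for full effect; nearly all actives have a fitted effect of over 35% in size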
# Target sequence (P54132 whole entry, looked up): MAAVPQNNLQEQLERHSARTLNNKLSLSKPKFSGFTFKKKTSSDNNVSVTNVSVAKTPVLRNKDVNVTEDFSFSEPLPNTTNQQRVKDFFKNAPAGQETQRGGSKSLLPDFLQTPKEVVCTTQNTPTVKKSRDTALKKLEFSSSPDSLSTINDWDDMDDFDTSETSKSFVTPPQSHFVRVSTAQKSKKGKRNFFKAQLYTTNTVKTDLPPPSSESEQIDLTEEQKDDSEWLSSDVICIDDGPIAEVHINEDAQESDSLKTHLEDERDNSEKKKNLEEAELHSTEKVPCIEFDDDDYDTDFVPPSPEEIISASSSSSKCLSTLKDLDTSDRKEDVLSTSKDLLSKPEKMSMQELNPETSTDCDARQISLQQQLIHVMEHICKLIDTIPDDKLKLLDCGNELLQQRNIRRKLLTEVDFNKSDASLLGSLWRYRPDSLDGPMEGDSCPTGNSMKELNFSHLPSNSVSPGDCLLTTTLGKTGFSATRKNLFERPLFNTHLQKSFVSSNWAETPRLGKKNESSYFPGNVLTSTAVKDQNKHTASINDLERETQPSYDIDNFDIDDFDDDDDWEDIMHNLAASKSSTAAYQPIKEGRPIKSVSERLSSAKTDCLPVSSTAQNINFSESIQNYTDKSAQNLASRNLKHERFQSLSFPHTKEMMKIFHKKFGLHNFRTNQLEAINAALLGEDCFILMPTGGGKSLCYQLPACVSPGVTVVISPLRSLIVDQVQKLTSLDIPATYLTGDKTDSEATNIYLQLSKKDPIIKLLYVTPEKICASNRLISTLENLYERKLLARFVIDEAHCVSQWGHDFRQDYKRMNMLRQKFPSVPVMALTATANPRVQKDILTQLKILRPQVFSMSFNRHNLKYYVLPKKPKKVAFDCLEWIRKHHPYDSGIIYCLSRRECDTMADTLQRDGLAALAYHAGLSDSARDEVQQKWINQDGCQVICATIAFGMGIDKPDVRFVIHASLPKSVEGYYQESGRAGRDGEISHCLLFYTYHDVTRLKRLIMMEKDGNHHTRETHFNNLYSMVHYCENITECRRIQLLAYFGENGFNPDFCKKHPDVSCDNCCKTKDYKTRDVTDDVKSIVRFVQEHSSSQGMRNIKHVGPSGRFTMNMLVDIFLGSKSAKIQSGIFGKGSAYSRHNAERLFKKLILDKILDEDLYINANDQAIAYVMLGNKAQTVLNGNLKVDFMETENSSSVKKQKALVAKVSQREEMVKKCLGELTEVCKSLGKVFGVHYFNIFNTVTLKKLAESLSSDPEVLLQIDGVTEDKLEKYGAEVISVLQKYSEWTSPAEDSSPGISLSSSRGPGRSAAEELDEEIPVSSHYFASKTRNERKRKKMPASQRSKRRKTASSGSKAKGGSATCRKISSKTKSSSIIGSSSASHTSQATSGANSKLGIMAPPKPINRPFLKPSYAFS
# RECQ1 inh-1 – blocks DNA unwinding by human RECQ1; AID 2549; RECQ1 DNA unwinding, red fluorescence kinetic read; 240,000 compounds, 0.54% hits; Potency, µM (highest dose often 57.3 µM), for inactives: at the top dose activity, negative = inhibition, most hits filed as inhibitors; P46063;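 also: plate controls were vehicle for no effect and no enzyme for full effect; nearly all actives have a fitted effect of over 30% in size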
#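 RECQ1T1 50 nM; forked duplex (20 bp + 30-nt ss tails) 200 nM, ATP 2 mM final; pH 8.0, 2 mM MgCl2, 2.5 ug/ml poly(dI-dC); 15 min compound preincubation; discontinuous kinetic read over 2 h at RT.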
# RECQ1 inh conf – confirmation of human RECQ1 helicase inhibitors; shares compounds with RECQ1 inh-1; RECQ1 helicase DNA unwinding, fluorescence; 610 compounds, 28% hits; Potency, µM (titrated, usually from 229 µM), for inactives: at the top dose activity change, negative = inhibition, hits mostly inhibitors; also: nearly all actives have a fitted effect of over 45% in size
# RECQ1 ADP FP – counter-screen for RECQ1 inhibitors: ADP displacement. 530 compounds, 27% hits. shares compounds with RECQ1 inh-1. Potency, µM (doses to about 228 µM), without a hit: at the highest dose activity change, negative = inhibition, most hits filed as inhibitors. ADP fluorescence polarization displacement counterscreen. AID 2711; also: nearly all actives have a fitted effect of over 45% in size
# RECQ1 inh-2 – RECQ1 helicase inhibition confirmed, round 2; Potency, µM (doses to about 119 µM), for the others: at the highest dose activity, negative = inhibition, actives largely listed as inhibitors; recombinant RECQ1 DNA unwinding, red fluorescence; AID 504841; shares compounds with RECQ1 inh-1; 1,100 compounds, 15% hits; also: nearly all actives have a fitted effect of over 50% in size
# An asterisk follows results filed as active; i = inactive; ? = inconclusive; · = not tested or not shown; ! = not confirmed by another sample; [ ] = remark or other dose. This is one part of a sample in which hits are shown more often than they occur. Unless noted, calls follow the shape of the dose curve; as a rule, active = well fitted curve in the direction sought with a large enough effect; inconclusive = small, poorly fitted or top-dose-only effect, or another doubt; inactive = no such curve, though single readings can be large; an effect the other way counts as inactive or inconclusive. Unless noted, % is scaled to controls: 0 for no effect and ±100 for the full control effect; potency is read from the fitted curve at half-maximal effect.
SMILES,L3MBTL1 inh,APE1 inh,JMJD2E inh,BLM inh,RECQ1 inh-1,RECQ1 inh-2,others
O=C1C(Cl)=C(N2CCCCC2)C(=O)C(Cl)=C1c1cnc(N2CCCCC2)s1,18µM*,20µM*,14µM*,14µM*,16µM*,·,RECQ1 inh conf=50µM*;RECQ1 ADP FP=45µM*
Cc1cccc(N(C)c2cc(C)nc3ncnn23)c1,-1%,0%,3%,0%,-21%,·,
CCOc1ccc(N(C)S(=O)(=O)c2ccc(-c3ccc(=O)[nH]n3)s2)cc1,·,40%,·,1%,·,·,
Cc1cccc(CNS(=O)(=O)c2csc(C(N)=O)c2)c1,·,72%,·,0%,·,·,
CN1C2CCC1/C(=C\c1ccc(F)cc1)C(=O)/C2=C/c1ccc(F)cc1,-14%,-2%,7%,-4%,-1%,·,
O=C(CCS(=O)(=O)c1ccc(Br)cc1)NCc1cccs1,·,?,8%,1%,?,?,
Cc1ccc2c(c1)C1CC(C)(O2)N(c2cccc(C(=O)NCc3ccccn3)c2)C(=O)N1 (centres undefined),·,0%,·,3%,·,·,
CC(=O)C(C(C)=O)C1(O)C(=O)c2ccccc2C1=O,?,?,-28%,?,?,-9%,
O=C(O)Cc1cccc(OCCCN(Cc2cccc(C(F)(F)F)c2Cl)CC(c2ccccc2)c2ccccc2)c1,·,-16%,·,?,?,25µM*,
O=C(O)c1cc(N/N=C/c2ccc(N3CCOCC3)s2)ccc1Cl,20µM*,16µM*,?,-10%,14µM*,·,RECQ1 inh conf=10%[114 µM]
CCCn1c(/N=C/c2ccccc2O)nc2ccccc21,0%,10%,-1%,1%,i,·,
O=S(=O)(c1ccccc1)c1nc(NC2CC2)sc1Cl,?,17%,-9%,-2%,40µM*,-5%,
CC(C)(C)n1ncc2c(=O)n(Cc3ccccc3F)cnc21,·,-8%,·,·,·,·,
COCc1cc(=O)n2[nH]c(-c3ccsc3-n3c(C)ccc3C)cc2n1,·,25µM*,?,?,?,-24%,
Clc1ccccc1N1CCN(c2ncnc3nc[nH]c23)CC1,4%,-1%,-13%,-1%,28µM*,?,
CCOC(=O)C(C)Oc1cccc2c(=O)n(CC(=O)NCc3ccc4c(c3)OCO4)ccc12 (centres undefined),-12%,14%,?,3%,-11%,·,RECQ1 inh conf=7%;RECQ1 ADP FP=?
Cc1cc(NC(=O)COC(=O)C2CCC(=O)N2)c([N+](=O)[O-])cc1C (centres undefined),-12%,-4%,-3%,-4%,-1%,·,
CCNc1ccc(Br)cc(C(=O)/C=C/c2ccc(Cl)cc2)c1=O,-18%,2%,25µM*,-20%,32µM*,-29%,
COc1cccc(CC(=O)Nc2cc(S(=O)(=O)N3CCOCC3)ccc2N2CCN(C)CC2)c1,2%,-18%,·,·,·,·,
CCOc1cc(CNc2ccc(S(N)(=O)=O)cc2)cc(Cl)c1OC,-3%,-4%,0%,-9%,-4%,·,
CC(=O)OC[C@@H]1O[C@@H](O/N=C2/C[C@@H](O)[C@@H](O)[C@@H]3[C@@H]4C(=O)N(Cc5ccc6c(c5)OCO6)C(=O)[C@H]4CC[C@H]23)[C@H](OC(C)=O)[C@H](OC(C)=O)[C@@H]1OC(C)=O,·,?,·,0%[12.4 µM],12%[11.5 µM],·,
COc1ccc(S(=O)(=O)NCc2ccc3c(c2)cc(C)n3C)cc1,-5%,-11%,-7%,-13%,32µM*,?,
C/C(=N/Nc1ccccc1C(=O)O)c1cccs1,-2%,10%,·,3%,·,·,
O=C(NCc1ccco1)C1CCCCN1S(=O)(=O)c1ccc(F)cc1 (centres undefined),4%,13%,-3%,0%,?,-10%,
O=C(CNC(=O)c1ccc(S(=O)(=O)N2CCCC2)cc1)N/N=C/c1ccc(Cl)cc1,16%,0%,-2%,-8%,-1%,·,
SMILES,L3MBTL1 inh,APE1 inh,JMJD2E inh,BLM inh,RECQ1 inh-1,RECQ1 inh-2,others
CCCS(=O)(=O)NCCc1csc2nc(-c3ccc(C)cc3)nn12,·,·,·,-1%,·,·,
CN(Cc1ccco1)S(=O)(=O)c1ccc2c(c1)CCN2C(=O)CCC(=O)O,6%,5%,2%,1%,-6%,·,RECQ1 inh conf=3%;RECQ1 ADP FP=0%
O=c1[nH]c(Nc2ccccc2)cc2ccccc12,-47%,?,?,3%,?,?,
COc1ccc2[nH]c3c(=S)nc[nH]c3c2c1,-6%,1%,8%,1%,-13%,·,
CC(=O)Nc1ccc(S(=O)(=O)NCC2CCC(C(=O)N3CCCCCC3)CC2)cc1 (centres undefined),1%,0%,5%,-2%,i,·,
O=c1cc(-c2ccccc2)c2c([nH]1)CCCC2,-2%,-6%,-13%,-8%,4%,·,
COc1ccc(OCC(=O)Nc2nc3ccc(NC(C)=O)cc3s2)cc1,-3%,6%,?,-25%,?,?,
Cc1ccc(OCC(O)Cn2c3ccccc3c3ccccc32)cc1 (centres undefined),10%,-4%,?,-10%,?,-48%,
CC(CCc1ccc(O)cc1)NC(c1ccccc1)c1ccc(Cl)cc1 (centres undefined),-5%,-22%,·,-16%,·,·,
COc1cc(/C=C/C(=O)O)ccc1O,·,8%,?,0%,-1%,·,
COc1cccc(C(=O)NCC(c2ccc3c(c2)OCO3)N2CCOCC2)c1 (centres undefined),·,·,·,8%,·,·,
Cc1cccn2cc(-c3cccc(NS(=O)(=O)c4ccc(Cl)c(Cl)c4)c3)nc12,·,·,·,-9%,·,·,
COc1ccc(OC)c(-c2csc(NC(=O)Cn3[nH]c(=O)c4ccccc4c3=O)n2)c1,-8%,-4%,?,-11%,28µM*,?,
Cc1c2cnn(CC(=O)Nc3c(F)c(F)cc(F)c3F)c(=O)c2c(C)n1Cc1ccccc1F,·,?,?,?,25µM*,?,
Cc1cc(O)c(-c2cc(O)c(C)cc2O)cc1O,-20%,-4%,?,-4%,i,·,
CC(C)CCNC(=O)CNC(=O)c1cccs1,·,2%,6%,-2%,-3%,·,
c1cncc(CNc2nc(-c3ccoc3)nc3ccccc23)c1,·,0%,?,-14%,-20%,·,
Nc1nc(Nc2ccc(Cl)cc2)nc(NCc2ccco2)c1[N+](=O)[O-],-9%,16%,-1%,?,16µM*,79µM*,RECQ1 inh conf=32µM*;RECQ1 ADP FP=10%[91.9 µM]
COc1ccc2c(c1)CC/C(=C\c1ccc(OC)c(Cn3nc(C)cc3C)c1)C2=O,·,-3%,-1%,-12%,35µM*,?,
